# Experimental data as given in the supplement of paper PMC4466140.
# Molecular target: ScBbc1
# Test: SPOT peptide array binding signal intensity (averaged, normalized) (arbitrary units (background-subtracted, floor 0; scale differs between SH3 domains)); higher = stronger binding of the SH3 domain to the peptide
# Summary of the method: (§1)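 E. coli BL21(DE3) was used to express GST-fused SH3 domains from four yeast species, which were then purified on glutathione Sepharose. These were incubated at 10 μg/ml in TBS-based blocking buffer overnight at 4°C on cellulose membranes carrying synthetic 15-mer peptides, in which cysteines were replaced by serines. Binding signal is the replicate average of normalized, background-subtracted spot intensity, in arbitrary units that differ between domains.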
row,Binder,SPOT peptide array binding signal intensity
1,FLIKFTPKFPQSIDH,5.5

# Molecular target: ScBem1-D1
# Test: as above
# Summary of the method: as §1
row,Binder,SPOT peptide array binding signal intensity
1,FLIKFTPKFPQSIDH,47.5

# Molecular target: ScBzz1-D1
# Test: as above
# Summary of the method: as §1
row,Binder,SPOT peptide array binding signal intensity
1,FLIKFTPKFPQSIDH,224

# Molecular target: ScBzz1-D2
# Test: as above
# Summary of the method: as §1
row,Binder,SPOT peptide array binding signal intensity
1,FLIKFTPKFPQSIDH,611

# Molecular target: ScCyk3
# Test: as above
# Summary of the method: as §1
row,Binder,SPOT peptide array binding signal intensity
1,FLIKFTPKFPQSIDH,145

# Molecular target: ScFus1
# Test: as above
# Summary of the method: as §1
row,Binder,SPOT peptide array binding signal intensity
1,FLIKFTPKFPQSIDH,1850

# Molecular target: ScHof1
# Test: as above
# Summary of the method: as §1
row,Binder,SPOT peptide array binding signal intensity
1,FLIKFTPKFPQSIDH,3.25

# Molecular target: ScHse1
# Test: as above
# Summary of the method: as §1
row,Binder,SPOT peptide array binding signal intensity
1,FLIKFTPKFPQSIDH,2710

# Molecular target: ScLsb1
# Test: as above
# Summary of the method: as §1
row,Binder,SPOT peptide array binding signal intensity
1,FLIKFTPKFPQSIDH,1

# Molecular target: ScLsb2
# Test: as above
# Summary of the method: as §1
row,Binder,SPOT peptide array binding signal intensity
1,FLIKFTPKFPQSIDH,9

# Molecular target: ScLsb3
# Test: as above
# Summary of the method: as §1
row,Binder,SPOT peptide array binding signal intensity
1,FLIKFTPKFPQSIDH,706

# Molecular target: ScLsb4
# Test: as above
# Summary of the method: as §1
row,Binder,SPOT peptide array binding signal intensity
1,FLIKFTPKFPQSIDH,80

# Molecular target: ScMyo3
# Test: as above
# Summary of the method: as §1
row,Binder,SPOT peptide array binding signal intensity
1,FLIKFTPKFPQSIDH,15.5

# Molecular target: ScMyo5
# Test: as above
# Summary of the method: as §1
row,Binder,SPOT peptide array binding signal intensity
1,FLIKFTPKFPQSIDH,14

# Molecular target: ScNbp2
# Test: as above
# Summary of the method: as §1
row,Binder,SPOT peptide array binding signal intensity
1,FLIKFTPKFPQSIDH,715

# Molecular target: ScPex13
# Test: as above
# Summary of the method: as §1
row,Binder,SPOT peptide array binding signal intensity
1,FLIKFTPKFPQSIDH,86.5

# Molecular target: ScRvs167
# Test: as above
# Summary of the method: as §1
row,Binder,SPOT peptide array binding signal intensity
1,FLIKFTPKFPQSIDH,47

# Molecular target: ScSho1
# Test: as above
# Summary of the method: as §1
row,Binder,SPOT peptide array binding signal intensity
1,FLIKFTPKFPQSIDH,2000

# Molecular target: ScSla1-D1-D2
# Test: as above
# Summary of the method: as §1
row,Binder,SPOT peptide array binding signal intensity
1,FLIKFTPKFPQSIDH,322

# Molecular target: ScSla1-D3
# Test: as above
# Summary of the method: as §1
row,Binder,SPOT peptide array binding signal intensity
1,FLIKFTPKFPQSIDH,232

# Molecular target: SpAbp1-D1
# Test: as above
# Summary of the method: as §1
row,Binder,SPOT peptide array binding signal intensity
1,FLIKFTPKFPQSIDH,50.5

# Molecular target: SpBbc1
# Test: as above
# Summary of the method: as §1
row,Binder,SPOT peptide array binding signal intensity
1,FLIKFTPKFPQSIDH,27

# Molecular target: SpBzz1-D1
# Test: as above
# Summary of the method: as §1
row,Binder,SPOT peptide array binding signal intensity
1,FLIKFTPKFPQSIDH,1440

# Molecular target: SpBzz1-D2
# Test: as above
# Summary of the method: as §1
row,Binder,SPOT peptide array binding signal intensity
1,FLIKFTPKFPQSIDH,17.8

# Molecular target: SpCyk3
# Test: as above
# Summary of the method: as §1
row,Binder,SPOT peptide array binding signal intensity
1,FLIKFTPKFPQSIDH,48.5

# Molecular target: SpHof1
# Test: as above
# Summary of the method: as §1
row,Binder,SPOT peptide array binding signal intensity
1,FLIKFTPKFPQSIDH,662

# Molecular target: SpHof1-2
# Test: as above
# Summary of the method: as §1
row,Binder,SPOT peptide array binding signal intensity
1,FLIKFTPKFPQSIDH,126

# Molecular target: SpHof1-3
# Test: as above
# Summary of the method: as §1
row,Binder,SPOT peptide array binding signal intensity
1,FLIKFTPKFPQSIDH,1580

# Molecular target: SpHse1
# Test: as above
# Summary of the method: as §1
row,Binder,SPOT peptide array binding signal intensity
1,FLIKFTPKFPQSIDH,1950

# Molecular target: SpLsb1
# Test: as above
# Summary of the method: as §1
row,Binder,SPOT peptide array binding signal intensity
1,FLIKFTPKFPQSIDH,11.5

# Molecular target: SpLsb4
# Test: as above
# Summary of the method: as §1
row,Binder,SPOT peptide array binding signal intensity
1,FLIKFTPKFPQSIDH,610

# Molecular target: SpMyo1
# Test: as above
# Summary of the method: as §1
row,Binder,SPOT peptide array binding signal intensity
1,FLIKFTPKFPQSIDH,75

# Molecular target: SpNbp2
# Test: as above
# Summary of the method: as §1
row,Binder,SPOT peptide array binding signal intensity
1,FLIKFTPKFPQSIDH,1010

# Molecular target: SpPex13
# Test: as above
# Summary of the method: as §1
row,Binder,SPOT peptide array binding signal intensity
1,FLIKFTPKFPQSIDH,309

# Molecular target: SpRvs167
# Test: as above
# Summary of the method: as §1
row,Binder,SPOT peptide array binding signal intensity
1,FLIKFTPKFPQSIDH,49.8

# Molecular target: SpSla1-D1-D2
# Test: as above
# Summary of the method: as §1
row,Binder,SPOT peptide array binding signal intensity
1,FLIKFTPKFPQSIDH,4

# Molecular target: SpSla1-D3
# Test: as above
# Summary of the method: as §1
row,Binder,SPOT peptide array binding signal intensity
1,FLIKFTPKFPQSIDH,172
